# Measurements from the antibiotic and cytotoxicity screens of Wong et al. (2023).
# Out of some 39,000 compounds screened, about 1,500 (3.8%) were called active. This excerpt belongs to a sample that is enriched for actives.
# Tested on: HSkMC (human skeletal muscle cells)
# Assay: cytotoxicity call (relative viability < 0.9)
# Conditions: 10 µM
row,Structure (SMILES),cytotoxicity call
1,C[C@H](CO)N1C[C@H](C)[C@H](CN(C)C(=O)Nc2ccc(F)cc2)Oc2ccc(NC(=O)Nc3ccc(C(F)(F)F)cc3)cc2C1=O,inactive
2,COc1ccc(CN(C)C[C@H]2Oc3ccc(NS(C)(=O)=O)cc3C(=O)N([C@@H](C)CO)C[C@H]2C)cc1,inactive
3,C[C@@H]1CCCCO[C@@H](CN(C)S(=O)(=O)c2ccc(F)cc2)[C@H](C)CN([C@H](C)CO)C(=O)c2cc(NC(=O)Nc3ccc4c(c3)OCO4)ccc2O1,inactive
4,CCC(=O)N1C[C@]2(CN(C2)S(=O)(=O)C)c2c(n(c3cc(ccc23)OC)C)[C@@H]1CO,inactive
5,CN1C(=O)c2cc(NC(=O)C3CCOCC3)ccc2OC[C@@H]2O[C@H](CC(=O)NCc3ccccc3F)CC[C@H]21,inactive
6,C[C@H]1CN([C@@H](C)CO)C(=O)c2cccc(NC(=O)C3CCOCC3)c2O[C@@H]1CN(C)C(=O)NC1CCCCC1,inactive
7,C[C@H]1CN([C@@H](C)CO)C(=O)c2cc(NC(=O)Nc3ccccc3)ccc2O[C@H]1CN(C)Cc1ccc(Oc2ccccc2)cc1,inactive
8,Cc1ccc(S(=O)(=O)Nc2ccc3c(c2)CC(=O)N([C@@H](C)CO)C[C@@H](C)[C@H](CN(C)Cc2ccc(-c4ccccc4)cc2)O3)cc1,inactive
9,C[C@@H]1CN([C@H](C)CO)C(=O)c2cc(NC(=O)Cc3cn(C)c4ccccc34)ccc2O[C@@H]1CN(C)Cc1ccc(Oc2ccccc2)cc1,inactive
10,C[C@@H]1CCCCO[C@@H](CN(C)C(=O)Cc2ccccc2)[C@H](C)CN([C@@H](C)CO)C(=O)c2cc(NC(=O)CCC(F)(F)F)ccc2O1,inactive
11,Cn1cc(-c2[nH]c3cc(NC(=O)[C@H](N)C4CCCCC4)cc4c3c2C=NNC4=O)cn1,active
12,COc1ccc(O)c(N)c1,inactive
13,CC(=O)O[C@H]1CC(C)(C)C[C@H]2[C@]13CO[C@@]21CC[C@H]2[C@@]4(C)CC[C@H](O[C@@H]5OC[C@H](O[C@@H]6O[C@H](CO)[C@@H](O)[C@H](O)[C@H]6O[C@@H]6OC[C@@H](O[C@@H]7O[C@H](CO)[C@@H](O)[C@H](O)[C@H]7O)[C@H](O)[C@H]6O)[C@H](O)[C@H]5O[C@@H]5O[C@H](CO)[C@@H](O)[C@H](O)[C@H]5O)[C@@](C)(CO)[C@@H]4CC[C@@]2(C)[C@]1(C)C[C@H]3O,active
14,C[C@@H]1CN([C@H](C)CO)S(=O)(=O)c2ccc(C#CCN(C)C)cc2O[C@@H]1CN(C)S(C)(=O)=O,inactive
15,C[C@@H]1CN([C@H](C)CO)C(=O)c2cccc(NC(=O)C3CCCCC3)c2O[C@H]1CN(C)Cc1ccc(Oc2ccccc2)cc1,inactive
16,Cc1ccc(CSc2nnc(CCN)o2)cc1,inactive
17,C[C@H](CO)N1C[C@H](C)[C@H](CN(C)S(=O)(=O)c2ccc(C(F)(F)F)cc2)OCc2ccccc2-c2c(n(C)c3ccccc23)C1=O,inactive
18,O=C(C[C@@H]1C[C@@H]2c3cc(NC(=O)Cc4ccncc4)ccc3O[C@@H]2[C@@H](CO)O1)NCc1cccc(F)c1,inactive
